FBW7 act: activators of human E3 ligase FBW7; AlphaScreen FBW7–phospho-cyclin E peptide binding, activator screen; Q969H0; normalized activity (activation), % at 26.1 µM; 650,000 compounds, 0.13% hits; in the data active means normalized activity above about 1.9%;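 further: purified mutant Fbw7 with reduced substrate affinity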
GPR151 ag: activators of human GPR151 | Q8TDV0 | PathHunter beta-arrestin GPR151 cells, luminescence | activation, % at 11.2 µM | 650,000 compounds, 1% hits | AID 1508602; in the data active means activation above about 4.9%;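 further: 0% = median of compound wells and 100% = cells with positive control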
TEAD-YAP block: TEAD-YAP interaction inhibition; AID 1259422; HEK-TIYL cells, TEAD-Gal4/YAP UAS-luciferase luminescence; inhibition, % at 9.12 µM; 640,000 compounds, 1.4% hits; in the data active means inhibition above about 32%;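 further: 0% = median of test compound wells and 100% = reference inhibitor wells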
MITF primary: inhibitors of human MITF; inhibition, % at 2.6 µM; 650,000 compounds, 0.91% hits; AlphaScreen MITF homodimerization, bead proximity signal; O75030; AID 1259374; in the data active means inhibition above about 50%;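 further: 0% = vehicle wells with protein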
Target sequence (O75030 whole entry, looked up): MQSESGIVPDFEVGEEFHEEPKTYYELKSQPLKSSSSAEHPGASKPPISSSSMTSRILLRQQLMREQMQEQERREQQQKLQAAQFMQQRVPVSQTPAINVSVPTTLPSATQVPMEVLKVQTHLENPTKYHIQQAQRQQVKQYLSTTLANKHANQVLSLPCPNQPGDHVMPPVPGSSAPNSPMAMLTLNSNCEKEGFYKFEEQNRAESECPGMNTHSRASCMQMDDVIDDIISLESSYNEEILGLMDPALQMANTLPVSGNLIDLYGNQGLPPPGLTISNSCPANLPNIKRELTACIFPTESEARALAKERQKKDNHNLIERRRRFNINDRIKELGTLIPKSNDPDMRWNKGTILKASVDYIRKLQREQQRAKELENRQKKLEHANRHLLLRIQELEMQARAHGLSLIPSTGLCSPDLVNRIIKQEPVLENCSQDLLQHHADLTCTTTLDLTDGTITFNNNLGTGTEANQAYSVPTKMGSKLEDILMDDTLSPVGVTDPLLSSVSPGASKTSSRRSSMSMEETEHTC
MITF confirm: human MITF inhibition, confirmation | shares compounds with MITF primary | AlphaScreen MITF homodimerization, biotin/His-MITF beads | inhibition, % at 2.6 µM | 4,700 compounds, 16% hits;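 active means inhibition above a cutoff derived from the DMSO control wells, cut at about 28% in these data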;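 further: 0% = MITF dimer wells with DMSO only; inhibitors lower the bead chemiluminescence by keeping MITF from dimerizing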
AlphaScreen DR: counter-screen: compounds optically interfering with AlphaScreen | shares compounds with MITF primary | AlphaScreen optical interference counterscreen, cell-free | IC50, µM | 480 compounds, 6% hits; call rule not given here
AlphaScreen intf2: AlphaScreen optical interference, counter-screen. shares compounds with MITF primary. LysRS AlphaScreen counterscreen, signal interference, triplicate. inhibition, % at 2.6 µM. 4,700 compounds, 7.6% hits. AID 1259376;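 active means inhibition above a cutoff derived from the DMSO control wells, cut at about 30% in these data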
Starred values were filed as active, the others as inactive; . = not tested or not shown. Shown are actives, neighbours in structure and some others; about 3.4% of the full set was active somewhere.

SMILES	FBW7 act	GPR151 ag	TEAD-YAP block	MITF primary	MITF confirm	AlphaScreen intf2	others
COc1ccc(CN2CCN(Cc3cccc(C)c3)CC2)c(OC)c1	0	-1	-4	69*	-1	3
O=C(NCC1CCC2(CCN(C(=O)c3ccc(F)c(F)c3)CC2)O1)c1ccccc1F (centres undefined)	0	-1	6	14	.	.
CCC(C)NCCOCCOc1ccc(OC)cc1 (centres undefined)	1	-2	1	84*	-16	6
Cc1ccc(Nc2nc(N3CCOCC3)c3ccccc3n2)cc1Cl	0	-1	-4	16	.	.
Cn1c(-c2ccc(Cl)cc2)cnc1NCc1ccc(C#N)cc1	0	-1	-7	54*	-10	-13
O=C(O)C(NS(=O)(=O)c1ccc([N+](=O)[O-])cc1)c1ccccc1 (centres undefined)	0	2	4	16	.	.
Cc1sc2nc(C)n3c(=O)n(CC(=O)NCc4ccco4)nc3c2c1C	0	2	5	51*	29*	9	AlphaScreen DR=>6.5
COc1ccc(NS(=O)(=O)c2cccc(C(=O)N/N=C(\C)c3ccc(C#N)cc3)c2)cc1	0	-1	-1	-8	.	.
Cc1ccc(/C=C/C(=O)Nc2ccccc2Cl)o1	0	-1	-44	52*	24	26
O=CC12c3ccccc3C(c3ccccc31)C1C(=O)N(c3ccccc3)C(=O)C12 (centres undefined)	0	-1	19	6	.	.
Cc1ccc(OCCN(C)C)c([N+](=O)[O-])c1	0	-1	-4	51*	-3	7
COc1ccccc1NC(=O)c1ccc(OC(=S)N(C)C)cc1	2.3*	-1	-20	20	.	.
CSc1ccc(C2C(C(=O)OC(C)C)=C(C)N=C3SCCC(=O)N32)cc1 (centres undefined)	0	2	0	11	.	.
CC(C)OCC(O)Cn1c(N2CCOCC2)nc2c1c(=O)[nH]c(=O)n2C (centres undefined)	0	0	2	15	.	.
O=[N+]([O-])c1ccc(N2CCN(Cc3cc(Br)cs3)CC2)cc1	0	1	6	56*	4	6
CN(C)C(=O)/C=C/c1cn(-c2ccccc2)nc1-c1ccccc1	0	1	0	-7	.	.
Cc1cccc(NC(=O)C2C3C=CC(C4CC34)C2C(=O)O)c1C (centres undefined)	0	4	5	55*	17	15
CCOC(=O)C1(CCc2ccccc2)CCN(C(=O)CCn2cnnn2)CC1	0	2	-23	61*	-1	8
COc1ccccc1/C=C/c1nc2ccccc2c(=O)o1	0	-7	-54	7	.	.
Cc1[nH]n(-c2nc3ccccc3[nH]2)c(=O)c1C1OC(=O)c2ccccc21 (centres undefined)	0	-1	13	91*	71*	100*
O=C(CCCc1ccccc1)Nc1ccccc1	0	0	-60	12	.	.
CCc1ccc(CN2CCN(S(=O)(=O)c3ccc(C)cc3)CC2)cc1	1	1	0	58*	7	7
Nc1nc(NCCO)cc(NCc2cccnc2)n1	0	0	5	6	.	.
CN(C)CCCn1c(SCc2ccccc2)nnc1-c1ccncc1	0	0	-8	73*	9	11
OC(CNc1ccccc1)Cn1ccc2ccccc21 (centres undefined)	0	1	-6	52*	13	25
SMILES	FBW7 act	GPR151 ag	TEAD-YAP block	MITF primary	MITF confirm	AlphaScreen intf2	others
CC(C)CNC(=O)COC(=O)c1ccc(NC(N)=O)cc1	0	3	6	2	.	.
O=C(Nc1nc2c(s1)COc1ccccc1-2)C1CCCN1S(=O)(=O)c1ccc(Cl)cc1 (centres undefined)	0	1	8	52*	0	-4
c1cncc(-c2cc(NCCCn3ccnc3)nc(-c3cccnc3)n2)c1	-1	2	8	65*	29*	39*
CCN1CCN(CCCOc2ccc([N+](=O)[O-])cc2)CC1	0	0	13	66*	7	16
COc1cccc(C(=O)NNC(=O)C(=O)NCCO)c1	1	1	5	61*	-6	3
CCCN1CCN(C(=O)C2CCCN(c3nc4ccc(OCC)cc4s3)C2)CC1 (centres undefined)	0	0	-3	62*	15	11
CCOC(=O)C1CCN(c2c(NC(C)CC)c(=O)c2=O)CC1 (centres undefined)	0	0	2	-14	.	.
CN1CC[C@H](Oc2cc(-c3cn[nH]c3)ccc2NC(=O)OCc2ccccc2)C1	1	-1	9	53*	57*	-5	AlphaScreen DR=>6.5
CC(=O)Nc1ccc(S(=O)(=O)N2CCN(Cc3ccccc3C(F)(F)F)CC2)cc1	0	1	1	70*	4	7
O=C(c1cccc2ccccc12)N1CCN(Cc2cccc([N+](=O)[O-])c2)CC1	0	0	6	76*	14	18
C/C=C/c1ccc(OCCn2cncn2)c(OC)c1	0	0	-5	55*	13	17
O=C(O)c1c[nH]c(=S)n1-c1ccccc1	0	0	10	20	.	.
NC(=O)c1ccccc1Nc1nccc(-c2ccccc2)n1	0	-2	40*	12	.	.
CCOc1cc(-c2nc3cnccn3c2NC2CCCC2)ccc1O	0	1	-14	4	.	.
O=c1c(-c2ccc(Cl)cc2)c(N2CCCC2)c1=O	0	-2	9	9	.	.
Cc1ccc(N(C)S(=O)(=O)c2ccc3c(c2)oc(=O)n3C)cc1	0	-1	-13	-8	.	.
Cc1ccc2nc(-c3cc(N)ccc3O)oc2c1	0	-2	-22	5	.	.
CCCCOc1ccc(NC(=O)CN2CCN(C(C)=O)CC2)cc1	0	3	-4	66*	14	15
COc1ccc(CN2CCC(C(=O)NC(C)C)CC2)c(OC)c1OC	0	1	-10	71*	-13	-5
CCN(Cc1ccncc1)Cc1nc(N)c2ccc(Cl)cc2n1	0	0	-6	7	.	.
CCS(=O)(=O)C1=NN2C(=N)/C(=C\c3ccc(C)o3)C(=O)N=C2S1	0	2	-5	0	.	.
O=C1OC(/C=C/c2ccc(Cl)cc2)=NC/1=C\c1cccc2ccccc12	0	1	2	11	.	.
O=C(c1ccco1)N1CCN(Cc2ccncc2)CC1	0	-1	-1	82*	7	27
Oc1ccccc1CNc1ccc(F)cc1	0	1	-6	-1	.	.
CCCCc1n[nH]c(=S)n1-c1ccccc1	0	0	11	2	.	.
Cc1cccc(/C=C2/NC(=O)N(CC(=O)Nc3cccc(C)c3)C2=O)c1	0	0	2	4	.	.
O=[N+]([O-])c1ccc(CN2CCN(c3ncccn3)CC2)o1	0	0	9	58*	5	1
CC1CCCC(N2CCN(Cc3ccc([N+](=O)[O-])cc3)CC2)C1 (centres undefined)	0	-1	-14	94*	-6	-2
COc1cccc(C=O)c1OCCCCN1CCN(C)CC1	0	1	8	66*	-2	1
